# In the library only some 4.9% were active in any assay of this set; here they are far more common.
# MPTP inh – permeability transition pore inhibition. isolated mouse mitochondria, Ca2+ swelling absorbance, 30 min. inhibition, % at 10 µM. hit rate 1.4% among 360,000. AID 602449;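 active means inhibition of 50% or more, scaled per plate between neutral and stimulator controls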;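 further: 0% = DMSO wells given calcium and 100% = 1 mM EGTA wells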
# HSP90 refold inh – HSP90 refolding inhibition in rabbit reticulocyte lysate; luciferase refolding luminescence, 3 h; inhibition, % at 5.6 µM; hit rate 0.91% among 290,000;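 active means inhibition above the screen-wide mean plus 3 SD, computed separately per campaign, cut at about 16% in these data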;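 further: 0% = DMSO wells and 100% = 60 µM geldanamycin wells; inhibitors lower the luminescence because luciferase stays unfolded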
# dFosB act – enhances mouse delta FosB homodimer DNA binding; P13346; purified delta FosB, TAMRA-CDK5 oligo fluorescence polarization; percent of positive-control signal above neutral wells; activation, % at 25 µM; hit rate 0.99% among 340,000;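 active means mean activation above about 17%, with every replicate also reaching it, limit read from the data, passing the limit was not always enough; inconclusive means only one of the two conditions met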
# Target sequence (P13346 whole entry, looked up): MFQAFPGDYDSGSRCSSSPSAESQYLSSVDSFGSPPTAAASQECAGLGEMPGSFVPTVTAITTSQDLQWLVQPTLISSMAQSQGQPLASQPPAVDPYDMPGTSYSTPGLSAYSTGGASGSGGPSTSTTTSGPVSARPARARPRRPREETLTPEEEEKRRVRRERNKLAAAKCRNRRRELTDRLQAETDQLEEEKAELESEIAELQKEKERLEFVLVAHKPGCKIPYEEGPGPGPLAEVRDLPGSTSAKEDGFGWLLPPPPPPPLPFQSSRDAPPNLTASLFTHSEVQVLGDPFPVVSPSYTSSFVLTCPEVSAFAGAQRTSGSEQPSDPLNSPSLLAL
# HSF1 inhib – HSF1 inhibition | hit rate 0.77% among 300,000 | AID 2098 | NIH3T3-HGL HSE-luciferase, MG132-induced, luminescence 8 h; active compounds read low | activity change, negative = inhibition, % at 7.5 µM (by protocol);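 active means more than half of replicate wells show activity change below -50%, luminescence cut by over half; inconclusive means some wells, but at most half, below -50%; inactive means no replicate well below -50%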;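 further: luciferase reports HSF-1 transcriptional activity via heat shock element; 0% = median of DMSO wells and -100% = zero luminescence signal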
# Platelet DG rel – platelet dense granule release activity | human platelet-rich plasma, SFLLRN dense granule ATP release, luminescence | AID 1663 | hit rate 0.22% among 300,000 | inhibition, %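 (compounds screened at 7.5 µM in platelet-rich plasma)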;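 active means mean replicate score, as percent of positive control, at or above 50; inconclusive means mean below 50 but at least one replicate at or above 50; inactive means mean and every replicate below 50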
# HSF1 activator – increases HSF-1 driven luciferase reporter signal; hit rate 1.7% among 300,000; AID 504408; NIH3T3-HGL HSF-1 luciferase reporter, MG132, 8 h; 100% = twice DMSO control signal; activation, % at 9 µM;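 active means mean replicate activation of at least 50% with a set share of replicates each reaching 50%; inconclusive means only one of those two conditions met; inactive means mean below 50% and too few replicates reaching it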;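 further: 0% = median of the neutral control wells and 100% = twice that signal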
# * = called active by the depositor; ? = inconclusive; . = no result shown.
SMILES,MPTP inh,HSP90 refold inh,dFosB act,HSF1 inhib,Platelet DG rel,HSF1 activator
COCCN(C(=O)COC(=O)/C=C/c1ccc(C(F)(F)F)cc1)c1c(N)n(Cc2ccccc2)c(=O)[nH]c1=O,-1,.,6,-67*,2,-74
CS(=O)(=O)N(CC(=O)NCCSC1CCCCC1)c1ccc2c(c1)OCO2,0,-2,-3,-67*,-17,-74
Cc1cc(NC(=O)CCN2C(=O)/C(=C/c3ccccc3Cl)SC2=S)no1,2,2,-11,11,9,54*
CCC1S/C(=N/N=C/c2cccs2)NC1=O (stereo not drawn),0,-2,-5,2,6,4
COc1cccc(N2CCN(S(=O)(=O)c3cc4c(cc3C)N(C)CCO4)CC2)c1,0,2,-7,34,-5,55*
Cc1ccc(C)c(N(C(=O)c2csnn2)C(C(=O)NC2CCCC2)c2ccncc2)c1 (stereo not drawn),1,0,-6,-3,0,9
COc1ccc(-c2cc(C(F)(F)F)c(C#N)c(SCC(=O)Nc3ccc(C)cc3)n2)cc1,6,6,4,2,4,4
CC(C)(C)c1nn(-c2ccccc2)c2[nH]c(=O)c(CNc3ccc4c(c3)OCCO4)cc12,1,8,1,-65*,1,-67
Clc1ccc(-c2nnc(SCc3ccon3)o2)c(Cl)c1,-1,1,2,20,10,58*
CC(C)N1CCc2c(sc(NC(=O)Cc3ccccc3)c2C(N)=O)C1,0,-1,-10,-4,20,-4
CCOC(=O)c1c(NC(=O)CN2CCCc3ccccc32)sc(C(C)=O)c1C,-1,0,-8,9,-19,50*
Cc1ccc(F)c(S(=O)(=O)NC(=O)C2(C)CCN2C(=O)Cc2ccccc2)c1 (stereo not drawn),0,.,.,.,.,.
COc1ccc(-n2cnc3sc(-c4ccccc4)cc3c2=O)cc1,2,-4,-1,25,-2,?
CCN(CC)c1ccc(CNc2nc3ccccc3n2CCN2CCOCC2)cc1,-1,4,-16,-60*,14,-72
O=c1c(-c2nc3ccccc3s2)cccn1Cc1ccc(Cl)cc1,7,-1,-6,72,0,88*
O=C(COC(=O)CN1C(=O)C(=O)c2ccccc21)OCN1C(=O)c2ccccc2C1=O,5,-4,2,-5,-8,-12
C/C(=N/OCc1ccc(Br)cc1)c1ccccn1,-1,-2,-4,22,4,84*
COc1cc(C2Nc3cccc4cccc(c34)N2)ccc1O,1,5,52*,-8,-3,-8
CCNC(=O)C1(C)CCCN1C(=O)c1cnc2ccccc2n1 (stereo not drawn),1,.,.,.,.,.
Fc1ccc(CNCc2ccccc2Cl)cc1,-1,4,4,-53*,1,-61
Cc1ccc(C(=O)NCC(=O)NCC(=O)OCC(=O)c2ccc(F)cc2)cc1,6,0,0,-62*,9,-70
CCN(c1ccc(OC)cc1)c1ncnc2nc[nH]c12,-1,-1,-2,-64*,-7,-72
COc1ccc(CN(CCCN2CCOCC2)C(=O)Nc2cccc(Cl)c2)cc1OC,3,-2,-6,-52*,-2,-61
COc1ccc(S(=O)(=O)N2CCc3cc(OC)c(OC)cc3C2)cc1,1,-7,-8,-2,-1,-18
COc1cccc(N2CC(C)Cn3c2nc2c3c(=O)[nH]c(=O)n2C)c1 (stereo not drawn),0,-1,2,-7,5,-12
CC(=O)Nc1ccc(OS(=O)(=O)c2ccc(C)cc2C)cc1,-1,-1,-5,-2,-8,-2
Cc1onc(-c2ccccc2)c1C(=O)OCC(=O)Nc1cc(S(=O)(=O)N2CCOCC2)ccc1Cl,0,2,-13,11,13,35
CCc1ccccc1NC1=NCC(=O)N1C1CCCCC1,-2,0,5,33,-5,59*
O=C(NC(=S)Nc1cc([N+](=O)[O-])ccc1Cl)c1ccccc1,-1,-4,12,12,-6,54*
Cc1cc(F)ccc1-c1cc(C(=O)NCc2cccc(C(F)(F)F)c2)[nH]n1,9,.,.,.,.,.

# Screens deposited in PubChem BioAssay by several laboratories.
